rCAG RNA binder = binds r(CAG) RNA repeats | r(CAG) RNA repeat, TO-PRO-1 dye displacement fluorescence | inhibition, % at 3 µM | hit rate 1.3% among 370,000 | AID 651821;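 active = inhibition above the plate cutoff, the mean of all test compounds on that plate plus 3 SD, cut at about 35% in these data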;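 note: 0% = DMSO alone and 100% = 100 µM mitoxantrone as full dye displacement; higher means more dye released from RNA so lower well fluorescence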
proKLK7 act = proKLK7 (human) activation, primary screen; purified proKLK7, EDANS-DABCYL substrate fluorescence; 100% is mature enzyme control, 0% vehicle; hit rate 0.9% among 370,000; AID 652039; activation, % at 7 µM;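 active = activation above the mean of all tested compounds plus 3 SD, computed per campaign excluding outliers beyond control limits, cut at about 13% in these data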
Target sequence (P49862 whole entry, looked up): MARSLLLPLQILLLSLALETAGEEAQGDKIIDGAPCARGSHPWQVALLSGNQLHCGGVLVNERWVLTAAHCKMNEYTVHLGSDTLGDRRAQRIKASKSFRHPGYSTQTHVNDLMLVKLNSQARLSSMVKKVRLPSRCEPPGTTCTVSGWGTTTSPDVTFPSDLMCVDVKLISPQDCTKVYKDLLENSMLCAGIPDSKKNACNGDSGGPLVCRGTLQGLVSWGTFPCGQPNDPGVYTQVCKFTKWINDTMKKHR
MPTP block = permeability transition pore inhibition | isolated mouse mitochondria, Ca2+ swelling absorbance, 30 min | inhibition, % at 10 µM | hit rate 1.4% among 360,000 | AID 602449;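 active = inhibition of 50% or more, scaled per plate between neutral and stimulator controls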;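 note: 0% = DMSO wells given calcium and 100% = 1 mM EGTA wells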
DSG3 Ab inh = blocks pemphigus antibody binding to human desmoglein-3; P32926; DSG3-coupled beads, scFv-anti-DSG3-GFP binding, flow cytometry; hits give low values; binding (percent of control), % at 10 µM; hit rate 0.48% among 310,000; AID 588358;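 active = binding more than 3 SD below its plate's average and above zero; inconclusive = below that plate limit but binding exactly zero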;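 note: hits lower antibody fragment binding to DSG3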
ADAM17 inh = inhibits human ADAM17 | P78536 | recombinant ADAM17, EDANS/DABCYL FRET peptide cleavage | inhibition, % at 6.95 µM | hit rate 0.83% among 370,000 | AID 720648;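 active = inhibition above the mean of compounds lying between control limits plus 3 SD, set per campaign, cut at about 8.5% in these data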;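 note: 0% = DMSO-only wells as the low control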
ADAM10 inh = inhibitors of human ADAM10; O14672; recombinant ADAM10, EDANS/DABCYL FRET peptide cleavage, 3 h; inhibition, % at 7 µM; hit rate 0.62% among 370,000;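 active = inhibition above a per-campaign cutoff equal to the mean of compounds falling between control-based bounds plus 3 SD, cut at about 20% in these data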;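 note: 0% = DMSO wells while the 100% control is not disclosed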
proKLK7 act conf = confirmation of human kallikrein-7 zymogen activators; shares compounds with proKLK7 act; purified proKLK7, EDANS-DABCYL substrate fluorescence; scaled: vehicle 0, mature enzyme 100; activation, % at 7 µM; hit rate 68% among 3,200; AID 686949;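 active = activation, as change over the incubation, above the mean of all tested compounds plus 3 SD, cut at about 13% in these data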
EDANS-DABCYL int = counter-screen for kallikrein-7 activators: EDANS-DABCYL optical interference; shares compounds with proKLK7 act; EDANS-DABCYL substrate fluorescence interference, no enzyme, 4 h; solvent 0%, active enzyme control 100%; activation, % at 7 µM; hit rate 80% among 3,200; AID 686952;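 active = activation above the all-compound mean plus 3 SD, ignoring values outside control-based bounds, cut at about 4.8% in these data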;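 note: value is the 4 h activation minus the activation read at time zero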
K7 EDANS ctr = EDANS fluorescence interference in dose response, no enzyme; shares compounds with proKLK7 act; EDANS-DABCYL peptide fluorescence interference; EC50, µM; hit rate 20% among 250; AID 720493;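 active = compounds that raise the fluorescence signal in this interference counterscreen, with EC50 at or below 10 µM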;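 note: intact quenched peptide substrate alone read at 355 nm excitation and 520 nm emission; signal is fluorescence gain from T0 to T4 after four hours at room temperature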
An asterisk follows results filed as active; i = inactive; ? = inconclusive; / = no result shown. Hits are enriched below; roughly 4.7% of the tested compounds scored in any of these assays.

SMILES	rCAG RNA binder	proKLK7 act	MPTP block	DSG3 Ab inh	ADAM17 inh	ADAM10 inh	proKLK7 act conf	EDANS-DABCYL int	others
O=C(CNCc1ccc(F)cc1)Nc1cc(S(=O)(=O)N2CCOCC2)ccc1Cl	5	-1	0	101	1	-2	/	/
Cc1ccc(-c2cn3nc(C)c(C)nc3n2)cc1	-2	55*	0	106	i	i	59*	56*
Cc1ccc(S(=O)(=O)CCC(=O)Oc2ccc3c(C)cc(=O)oc3c2)cc1	-1	24*	0	101	i	i	123*	109*
Cc1coc2c1c(C)cc1oc(=O)c(CC(=O)NCCCN3CCCC3=O)c(C)c12	-3	23*	0	101	-413	i	4	2
O=C1NC(=S)N(C(=O)c2ccc(F)cc2)/C1=C/c1cccnc1	1	0	3	110	-4	-1	/	/
Cc1c(OC(=O)CNC(=O)OC(C)(C)C)ccc2c3c(c(=O)oc12)CCC3	-7	418*	6	/	i	i	463*	485*
CC(=O)c1ccc(NC(=O)CSc2nnc(NC(=O)c3ccco3)s2)cc1	/	/	0	111	/	/	/	/
CCCCOCCCNC(=O)C[C@H]1C[C@@]2(C(=O)OC)C(=C[C@H](COCc3ccccc3)O[C@@H]2C)N(CCC2=CCCCC2)C1=O	3	1	/	/	3	5	/	/
CCOc1ccccc1-c1cncc(NC)n1	0	25*	1	/	i	i	18*	16*
Cc1cc(NCCCCO)n2c(nc3ccccc32)c1C#N	-2	43*	-1	100	-271	i	47*	37*	K7 EDANS ctr=>70
CCCN(CCC)CCNC(=O)CCC(=O)Nc1ccc2nc(N3CCOCC3)cc(C)c2c1	-3	57*	0	95	i	i	153*	144*
CCOc1ccc(NC(=O)Nc2ccc3c(c2)N(C)C(=O)CS3)cc1	7	0	2	106	0	-5	/	/
CC1CC(C)CN(S(=O)(=O)c2ccc(C(=O)NNC(=O)c3ccccc3F)cc2)C1 (centres undefined)	10	0	1	/	-2	1	/	/
Cc1ccc(NC(=O)c2ccc3c(c2)OCCO3)cc1C	-3	1	0	108	1	5	/	/
CCNC(=S)NNC(=O)c1cc(-c2cccc(OCC)c2)nc2ccccc12	29	-1	0	107	-11	-33	/	/
COc1ccc2nc(N3CCC(O)CC3)c(C#N)cc2c1	1	16*	0	98	-117	-367	61*	72*
COc1cc(/C=C/C(=O)OCC(=O)NCc2ccc3c(c2)OCO3)cc(OC)c1OC	2	0	-2	/	-7	-26	/	/
CCCC(NC(=O)Cc1c(C)c2c(cc(C)c3c(C)coc32)oc1=O)C(=O)O (centres undefined)	13	26*	0	93	-269	i	-11	-12
N#Cc1cc2nc(O)c(O)nc2cc1[N+](=O)[O-]	2	0	0	89	2	-1	/	/
CCOC(=O)CCCNC(=O)COC(=O)c1cc2ccccc2cc1O	4	25*	-9	101	-4	-10	19*	19*
O=C1NC(=O)C2(CCCCC2)N1	1	0	1	90	0	-23	/	/
O=C1NCCN1CCN1C(=O)c2ccccc2NC1c1ccccc1 (centres undefined)	-2	20*	2	118	i	i	30*	33*
COc1cccc(Nc2nc(C)cc(C)c2C#N)c1	-4	0	0	106	-7	-8	/	/
O=C(Nc1ccc(N2CCOCC2)c(S(=O)(=O)Nc2ccccc2Cl)c1)c1ccc(F)cc1	11	0	4	94	1	-2	/	/
C/C(CCc1ccco1)=N\NC(=O)CNc1cccc2ccccc12	7	33*	1	87	-109	-426	8	6.1*
SMILES	rCAG RNA binder	proKLK7 act	MPTP block	DSG3 Ab inh	ADAM17 inh	ADAM10 inh	proKLK7 act conf	EDANS-DABCYL int	others
C/C(=N\Nc1ccccc1C(=O)O)c1ccncc1	1	0	0	89	-2	7	/	/
Cc1cc(NCCCN2CCOCC2)n2c(nc3ccccc32)c1C#N	-3	31*	-1	/	i	i	66*	64*
CCC(CC)COC(=O)C1=C(C)NC(=O)NC1c1cc(OC)ccc1OC (centres undefined)	-8	52*	0	100	-3	-1	1	2
COc1ccc(-c2cc(=O)c3ccc(O)cc3o2)cc1OC	7	121*	0	/	i	i	42*	46*
CCc1nnc(NC(=O)c2oc3ccccc3c2COC(C)C)s1	2	0	0	88	-2	-6	/	/
O=C(Nc1ccc2oc(=O)c(C(=O)O)cc2c1)Oc1ccccc1	6	100*	0	96	-56	-208	187*	181*
COC(=O)c1ccc(C2C(C#N)=C(C)NC3=C2C(=O)CC(C)(C)C3)cc1 (centres undefined)	-5	36*	0	106	i	i	43*	30*	K7 EDANS ctr=>70
CCOc1ccc(CCNC(=O)COC(=O)c2nccnc2N)cc1OCC	7	30*	-2	111	-66	-201	63*	55*
COC(=O)C(C)Oc1ccc2c3c(c(=O)oc2c1)CCCCC3 (centres undefined)	-6	25*	1	96	-367	i	1	-7
COC(=O)c1cc(N2CCN(C)CC2)nc2ccccc12	-76	61*	0	103	-101	-269	15*	13*
COc1ccc(NC(=O)c2ccc(S(=O)(=O)N3CC(C)CC(C)C3)cc2)cc1S(N)(=O)=O (centres undefined)	9	18*	2	91	-20	-208	24*	14*	K7 EDANS ctr=i
C#CCN1CC(N(C)CCO)CS1(=O)=O (centres undefined)	0	0	/	/	0	-2	/	/
CCNC(=S)NNC(=O)c1cccn(Cc2ccc(Cl)cc2)c1=O	0	22*	0	103	-47	-322	33*	39*
O=S1(=O)N[C@H](Cc2ccccc2)COc2cccc(N3CCCCC3)c21	-1	0	/	/	0	0	/	/
Cc1ccccc1CN1CCCCC(NC(=O)c2ccc(F)c(F)c2)C1=O (centres undefined)	0	-1	/	/	0	3	/	/
